# High-throughput results from PubChem.
# A selection: hits, their analogues and other compounds. The true share with any hit is near 19%.
# MARV entry inh = inhibitors of Marburg virus binding or cell entry; Marburg virus pseudotyped entry inhibition, cell reporter; Potency, µM (titrated, usually from 37.8 µM), for the others: at the highest dose activity change, negative = inhibition, usual class: inhibitors; 300,000 compounds, 1.8% hits; calls by dose curve; tested in HEK293 cells; also: potency is read from the fitted curve at half-maximal effect; % is scaled to controls: 0 for no effect and ±100 for the full control effect
# Cycloheximide cs = affects cycloheximide protein synthesis inhibition readout, counter-screen. AID 2314. cell reporter, cycloheximide protein synthesis inhibition counterscreen. 300,000 compounds, 12% hits. max response, %; in the data active = max response mostly above about 13%, no sharp cut-off; inactive = mostly below about 14%; also: read at 38.3 µM for the half of the compounds with a filed dose; 0% is about no effect
# Pf growth 96h = P. falciparum growth inhibition at 96 hour, primary screen for plastid delayed-death inhibitors; P. falciparum luciferase reporter growth, 96 h; Potency, µM (titrated, usually from 28.7 µM), inactives show top-dose activity change, negative = inhibition, hits mostly inhibitors; 320,000 compounds, 6.9% hits; AID 504834; also: potency is read from the fitted curve at half-maximal effect; % is scaled to controls: 0 for no effect and ±100 for the full control effect
#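 Cell-based qHTS: luciferase-tagged P. falciparum in erythrocytes (2% hematocrit, 0.05% parasitemia final) incubated with compounds for 96 hours, 37 C, 5% CO2; luciferase detection reagent then added and luminescence measured.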
# Lassa entry inh = blocks Lassa virus binding to or entry into cells. Lassa virus pseudotype entry inhibition, cell reporter. Potency, µM (series often up to 37.9 µM), for inactives: top-dose activity change, negative = inhibition, hits mostly inhibitors. 300,000 compounds, 1.2% hits. AID 540256; calls by dose curve; tested in HEK293 cells; also: potency is read from the fitted curve at half-maximal effect; % is scaled to controls: 0 for no effect and ±100 for the full control effect; nearly all actives have a fitted effect of over 50% in size
# Shiga toxin inh = inhibitors of Shiga toxin in Vero cells; Vero cells, Shiga toxin protein synthesis inhibition reporter; inhibition, % at 38.7 µM; 290,000 compounds, 9.2% hits; AID 2315; in the data active = inhibition mostly above about 28%, no sharp cut-off; inactive = mostly below about 43%; also: 0% is about no effect
# Pf growth 48h = P. falciparum growth inhibition at 48 hours (one generation); P. falciparum luciferase growth in erythrocytes, 48 h; Potency, µM (highest dose often 28.7 µM), for the others: at the highest dose activity change, negative = inhibition, actives largely listed as inhibitors; 310,000 compounds, 5.9% hits; also: potency is read from the fitted curve at half-maximal effect; % is scaled to controls: 0 for no effect and ±100 for the full control effect
#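 Cell-based growth assay: transgenic P. falciparum expressing firefly luciferase, cultured in red cells within RPMI 1640 containing 0.5% w/v Albumax, 24 mM bicarbonate and gentamycin. A drop in luciferase activity indicates inhibition.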
# * = called active by the depositor; i = inactive; ? = inconclusive; nt = not tested or not shown; [ ] = dose if it differs, or a comment. Unless noted, calls follow the shape of the dose curve; as a rule, active = well fitted inhibition curve with a large enough effect; inconclusive = small, poorly fitted or top-dose-only effect, or another doubt; inactive = no such curve, though single readings can be large or run the other way.
SMILES,MARV entry inh,Cycloheximide cs,Pf growth 96h,Lassa entry inh,Shiga toxin inh,Pf growth 48h
CO/N=C(/C(=O)N[C@@H]1C(=O)N2C(C(=O)O)=C(COC(N)=O)CS[C@H]12)c1ccco1,nt,nt,17µM*,nt,nt,15µM*
O=C(O)C/C=C(\NC(=O)OCc1ccccc1)C(=O)OCc1ccccc1,nt,-8,2%,nt,17,-4%
Cc1ccnc(SCC(=O)c2ccc(Br)cc2)c1C#N,1%,84*,112%,-7%,96*,118%
O=C(NC1CCCN(Cc2ccc(Cl)cc2)C1)c1cccc(F)c1 (stereo not drawn),nt,-3,-8%,nt,1,6%
O=C(CN1C(=O)NC2(CCCc3ccccc32)C1=O)NCc1ccc(Cl)cc1Cl (stereo not drawn),?,-3,-8%,9%,-7,-17%
O=C(Nc1ccc(NC(=O)C2CC2)cc1)c1ccco1,8%[46.1 µM],43*,3%,?,63*,164%
O=C1CC(N2CCN(Cc3ccccc3)CC2)C(=O)N1c1ccc2c(c1)OCCO2 (stereo not drawn),10%[46.1 µM],21*,nt,21%,43*,5%
O=C(NCc1cccnc1)/C(=C/c1ccc([N+](=O)[O-])cc1)NC(=O)c1ccccc1,-12%[46.1 µM],nt,nt,-1%[46.1 µM],nt,nt
Nc1ccc(Nc2nc(-c3cc4ccccc4oc3=O)cs2)cc1,?,43*,?,?,116*,71%
c1ccc(Oc2cc(-n3cncn3)ncn2)cc1,3%,15,-2%,-2%,39*,39%
CCCNC(=O)c1cc(OC)c(OC)cc1[N+](=O)[O-],9%,-1,24%,4%,-2,12%
Cc1ccc2c(c1)cc1c(=O)n(Cc3ccccc3Cl)nc(C)n12,?,nt,nt,-2%[46.1 µM],nt,nt
Cc1ccc(N/C=C/C(=O)c2ccc(C)cc2)cc1,?,65*,115%,-28%,124*,nt
O=S(=O)(Nc1ccn(-c2ccccc2)n1)c1ccc(Br)cc1,6%,16*,nt,?,42,37%
COc1ccc(S(=O)(=O)N2N=C(C)Oc3ccccc3C2=O)cc1,?,6,7%,-10%,50,21%
COc1ccc(NC(=O)CN2C(=O)NC3(CCCC3)C2=O)cc1S(=O)(=O)N1CCCCC1,nt,nt,?,nt,nt,12%
Cc1ccc(-n2c(C)cc(C(=O)CN3CCCCC3)c2C)cc1,?,40*,?,?,87*,?
COc1ccc(S(=O)(=O)NC2CC2)cc1Br,nt,-2,-17%,nt,-15,2%
COc1ccc(NC(=O)CCc2nc(-c3ccc(C)cc3)no2)c(OC)c1,0%,-1,-4%,7%,-14,10%
Cc1ccc(O)c(C2=Nc3ccccc3N=C(c3ccc([N+](=O)[O-])cc3)C2)c1,13%,25*,?,?,15,-21%
Cc1ccc(Cn2ccc(NC(=O)CCSc3nc(-c4ccco4)cc(C(F)(F)F)n3)n2)cc1,?,5,nt,?,10,10µM*
Cc1ccc(C2=CSC3=NNC4(CCCCC4)NN23)cc1,-11%,53*,3%,3%,88*,-6%
CCOC(=O)c1sc2nc(C)n(N)c(=O)c2c1C,7%[46.1 µM],5,37%,4%[46.1 µM],-9,32%
Cc1nn(C)c(C)c1CN(C)C(=O)c1cnn2c1NC(c1ccccc1)CC2C(F)(F)F (stereo not drawn),-18%,-2,i,?,-8,nt
Cc1ccc(Nc2ncc3c(n2)CC(c2ccco2)CC3=O)c(C)c1 (stereo not drawn),8%,3,?,?,52,?
SMILES,MARV entry inh,Cycloheximide cs,Pf growth 96h,Lassa entry inh,Shiga toxin inh,Pf growth 48h
COc1ccc(C(C(=O)NC2CCCCC2)N(C(=O)c2csnn2)C2CC2)cc1 (stereo not drawn),-21%[46.1 µM],-5,?,5%,3,5%
COc1ccccc1Nc1nc2nonc2nc1N1CCCCC1C (stereo not drawn),24%,-4,?,15%,1,3%
Cc1ccc(N2CS(=O)(=O)/C(=C/N(C)C)C2=O)cc1,8%,38*,219%,25%,77*,2.6µM*
O=c1cc(-c2ccco2)nc(SCc2cccc(Cl)c2)[nH]1,nt,10,?,nt,nt,-1%
COc1ccc(N(CC(=O)Nc2ccc(S(=O)(=O)N3CCOCC3)cc2)S(=O)(=O)c2ccccc2)cc1,?,-1,nt,?,23,10µM*
CCc1ccc(OCc2ccc(C(=O)O)o2)cc1,?,64*,7%,?,101*,207%
CNC(=O)COc1ccc(S(=O)(=O)Nc2ccc(C)cc2)cc1,nt,0,7%,nt,-9,4%
